Bioassay records: PubChem, National Center for Advancing Translational Sciences (NCATS)
An excerpt weighted towards active compounds, which were near 2.8% of everything screened.
FEN1 inhibitor = blocks human flap endonuclease 1 | P39748 | Recombinant FEN1 flap cleavage, fluorescence, 15 min | Potency, µM (titrated, usually from 114 µM), without a hit: top-dose activity change, negative = inhibition, most hits filed as inhibitors | actives 0.35% (n = 390,000); further: potency means the concentration at half of the fitted maximal effect; on the % scale 0 is the no-effect control and ±100 the full control effect; nearly all actives have a fitted effect of over 65% in size
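Enzyme 10 nM, 15 min RT preincubation with compound; start with substrate 50 nM final; reads at 0 and 15 min; qHTS titration, four-parameter Hill fit.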
PI5P4Ka inh = blocks human PI5P4K alpha kinase activity | P48426 | PI5P4Kalpha enzyme, ADP-Glo luminescence, 60 min; hits give low values | max response, % | actives 1.2% (n = 330,000); active means max response of -50% or lower; inconclusive means between -30% and -50%; inactive means -30% or higher; further: value at the top dose of about 77 µM; on the % scale 0 is the no-effect control and ±100 the full control effect
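Single end-point luminescence (ADP-Glo) quantified ADP from PI5P4Kalpha turnover; ATP 5 microM final, 1 h at RT, 0.1% CHAPS and 0.28 mM EGTA in HEPES pH 7.4.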
Pol kappa inh = inhibitors of human DNA polymerase kappa; actives 0.53% (n = 400,000); AID 588579; purified Pol kappa, fluorescent DNA synthesis assay, 10 min; Q9UBT6; Potency, µM (series often up to 107 µM), for inactives: at the top dose activity, negative = inhibition, most hits filed as inhibitors; further: potency means the concentration at half of the fitted maximal effect; on the % scale 0 is the no-effect control and ±100 the full control effect
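Kinetic fluorescence readout at 0 and 10 min followed reaction start with substrate at 50 nM final. Beforehand, enzyme (10 nM Pol kappa) stood 15 min with compound at room temperature; buffer-only wells were negative controls.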
POLH inh = blocks human DNA polymerase eta activity. recombinant Pol eta, fluorescent DNA replication assay. AID 588591. actives 1.2% (n = 390,000). Potency, µM (series often up to 114 µM), without a hit: at the highest dose activity change, negative = inhibition, hits mostly inhibitors. Q9Y253; further: potency means the concentration at half of the fitted maximal effect; on the % scale 0 is the no-effect control and ±100 the full control effect
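Pol eta (10 nM) was preincubated with compounds for 15 min at room temperature, after which fluorescent replication substrate (50 nM final) was added to start the reaction. Fluorescence was read kinetically at 0 and 10 min.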
Pol iota inh = inhibitors of human DNA polymerase iota. Q9UNA4. Pol iota fluorescent replication assay, 10 min. Potency, µM (titrated, usually from 115 µM), without a hit: top-dose activity, negative = inhibition, usual class: inhibitors. actives 1% (n = 390,000). AID 588590; further: potency means the concentration at half of the fitted maximal effect
Target sequence (Q9UNA4 whole entry, looked up): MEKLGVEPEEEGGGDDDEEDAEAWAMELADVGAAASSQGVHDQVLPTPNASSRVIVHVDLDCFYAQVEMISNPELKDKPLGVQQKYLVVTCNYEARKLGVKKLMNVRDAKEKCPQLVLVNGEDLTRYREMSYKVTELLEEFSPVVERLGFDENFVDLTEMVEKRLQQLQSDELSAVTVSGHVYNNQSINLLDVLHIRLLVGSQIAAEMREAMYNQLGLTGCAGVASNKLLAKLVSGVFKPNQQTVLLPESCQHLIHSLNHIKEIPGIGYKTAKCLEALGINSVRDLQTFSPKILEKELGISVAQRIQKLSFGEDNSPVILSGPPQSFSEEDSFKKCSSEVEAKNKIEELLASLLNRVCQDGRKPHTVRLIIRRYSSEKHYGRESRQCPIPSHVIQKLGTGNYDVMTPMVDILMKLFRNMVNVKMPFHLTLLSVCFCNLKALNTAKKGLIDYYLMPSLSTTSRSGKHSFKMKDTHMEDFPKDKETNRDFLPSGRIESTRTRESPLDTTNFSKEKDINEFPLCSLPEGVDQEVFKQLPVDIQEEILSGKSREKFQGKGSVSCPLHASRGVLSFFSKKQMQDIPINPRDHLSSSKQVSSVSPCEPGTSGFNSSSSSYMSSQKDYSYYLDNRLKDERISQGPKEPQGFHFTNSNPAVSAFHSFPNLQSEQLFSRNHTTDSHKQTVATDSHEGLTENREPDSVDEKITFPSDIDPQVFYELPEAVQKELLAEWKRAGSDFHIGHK
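Fluorescent replication assay read twice, at 0 min and 10 min after adding 50 nM (final) substrate. Enzyme (10 nM) and compounds were first incubated 15 min at room temperature; enzyme-free buffer wells were negative controls.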
POLB inh = blocks human DNA polymerase beta activity; actives 1.3% (n = 340,000); Potency, µM (series often up to 114 µM), inactives show top-dose activity change, negative = inhibition, most hits filed as inhibitors; P06746; Pol beta primer extension/strand displacement, fluorescence kinetic; AID 485314; further: potency means the concentration at half of the fitted maximal effect; on the % scale 0 is the no-effect control and ±100 the full control effect
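Reaction started by 50 nM substrate onto compound-treated Pol beta (10 nM, 15 min preincubation, room temperature); plates read at 0 min and 10 min. Normalized concentration-effect data fitted by four-parameter Hill equation.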
Numbers without * were called inactive; ? = inconclusive; / = no result shown; [ ] = dose if it differs, or a comment. Unless noted, the call rests on the fitted dose curve; in most records, active means well fitted curve in the direction sought with a large enough effect; inconclusive means small, poorly fitted or top-dose-only effect, or another doubt; inactive means no such curve, though single readings can be large; an effect the other way counts as inactive or inconclusive.

SMILES	FEN1 inhibitor	PI5P4Ka inh	Pol kappa inh	POLH inh	Pol iota inh	POLB inh
O=C1NC(=O)C(=Cc2coc3ccc(O)cc3c2=O)C(=O)N1	-23.9%	-73.4*	0.0%	?	?	17.5%
CCOc1ccc(-c2nc3ccc(-c4nc5ccc(N6CCN(C)CC6)cc5[nH]4)cc3[nH]2)cc1	/	/	0.299µM*	/	/	/
CCc1ccc(NC(=O)Cn2c(=O)oc3cc(S(=O)(=O)NCc4ccccc4)ccc32)cc1	4.5%	/	-30.9%	-9.1%	-12.6%	20µM*
C=CCN1C(=O)/C(=C/c2cc(C)n(-c3cccnc3)c2C)C(=O)NC1=S	-1.1%	-66.8*	-19.4%	1.6%	-13.0%	-25.7%
CC(=O)Nc1ccc(C=C2C(=O)NC(=O)NC2=O)cc1	-1.0%	?	-13.7%	-5.3%	-13.9%	/
Cc1c(OC(=O)N(C)C)ccc2c1O/C(=C\c1ccco1)C2=O	-6.0%	4.3	-2.4%	-20.2%	11.9%	50.1µM*
CC[C@H](C)/C=C(C)/C=C/C1=CC2=C(Cl)C(=O)[C@@](C)(OC(C)=O)C(=O)C2=CO1	?	-87.1*	?	20µM*	?	/
CC[C@]1(O)CC[C@H]2[C@@H]3CCC4=CCCC[C@@H]4[C@H]3CC[C@@]21C	/	/	4.8%[19.4 µM]	/	/	/
COc1ccc(NC(=O)CCOc2cc(C)ccc2C)cc1S(=O)(=O)N1CCCCC1	9.1%	4.8	-21.8%	-29.4%	80.6%	/
C=CCn1c(O)c(/C=N/NC(=O)c2ccncc2)c(=O)[nH]c1=O	3.9%	-50.4*	-2.7%	-11.6%	123.3%	16.3%
ClCCN(CCCl)c1ccc(C=Nc2ccc(/C=C/c3ccncc3)cc2)cc1	-6.6%	/	-13.7%	/	3.2%	/
CCC(=O)Nc1ccccc1	-2.6%	-4.5	-2.0%	-6.5%	6.0%	23.7%
CN(C)C1C(=O)C(C(N)=O)=C(O)C2(O)C(=O)C3=C(O)c4c(O)cccc4C(C)(O)C3C(O)C12 (centres undefined)	-8.3%	-54.0*	-3.6%	-9.0%	-8.4%	11.2µM*
CN1CCC(N(C)c2ncnc3ccc(Br)cc23)CC1	-7.1%	0.7	-5.4%	-4.3%	26.6%	?
[Cl][In]([Cl])[Cl]	?	/	2.8%[60.1 µM]	/	17.8µM*	/
CCOP(=O)(C1=C(O)C(=O)C(C(C)(C)C)=CC1=O)c1ccccc1 (centres undefined)	-18.8%	-16.8	-7.8%	-4.5%	31.6µM*	-11.1%
O=[N+]([O-])c1ccc(N2CCCC2)c(F)c1Br	-2.2%	-0.2	-4.0%	-14.1%	?	42.5%
O=C1NC(=O)C(=Cc2ccc(-c3ccc(F)cc3O)o2)C(=O)N1	17.8µM*	-87.3*	-9.3%	70.8µM*	?	-2.2%
CC1Oc2cc3c(-c4c(O)cc(O)c5c(O)c6c(cc45)OC(C)C(C)C6=O)c(O)cc(O)c3c(O)c2C(=O)C1C (centres undefined)	14.1µM*	-108.8*	35.5µM*	7.08µM*	3.98µM*	35.5µM*
Cc1ccc(-c2nc(N(C)C3CCN(C)CC3)c3ccccc3n2)cc1	?	/	-8.0%	1.2%	?	28.2µM*
CCCN1CCCC2Cc3nc(N)ncc3CC21 (centres undefined)	/	/	0.0%[19.4 µM]	/	/	/
CCOC(=O)c1c(N)n(CCCOC(=O)c2ccco2)c2nc3ccccc3nc12	-13.3%	-2.4	-16.2%	-4.4%	?	-0.1%
COc1ccc(OC)c(N=Cc2c(O)[nH]c(=O)[nH]c2=O)c1	?	-55.8*	-11.5%	-1.5%	12.7%	38.5%
Cc1cc(C=C2C(=O)NC(=O)NC2=O)c(C)n1-c1cccnc1	-3.7%	-57.9*	-15.9%	0.7%	11.1%	4.7%
CCN(CC)C(=O)Cn1cc(/C=C2\C(=O)NC(=O)N(c3ccccc3F)C2=O)c2ccccc21	-21.9%	-2.6	-3.6%	12.6%	68.8%	23.0%
SMILES	FEN1 inhibitor	PI5P4Ka inh	Pol kappa inh	POLH inh	Pol iota inh	POLB inh
CN1CCN(c2ccc(/C=C3\C(=O)NC(=S)N(c4cccc(Br)c4)C3=O)o2)CC1	?	?	-17.3%	?	?	-4.9%
O=C1NC(=O)C(Sc2ccccc2[N+](=O)[O-])C(=O)N1	0.2%	-54.0*	-13.2%	-21.2%	10µM*	-19.5%
CCOC(=O)c1c(NS(=O)(=O)c2ccccc2)n(CCCOC)c2nc3ccccc3nc12	-6.4%	1.1	-22.0%	?	1.12µM*	0.6%
CCOC(=O)N(C)C(=O)CSP(=S)(OCC)OCC	/	/	15.9%[60.1 µM]	/	/	/
O=C(Nc1ccc(Br)cc1C(=O)O)c1ccc2c(c1)C(=O)N(Cc1ccccc1)C2=O	?	-73.7*	-6.7%	28.2µM*	72.1%	15.0%
Cc1ccc2c(c1)N(N=O)CCC2	-1.4%	0.3	-2.1%	89.1µM*	27.4%	2.5%
O=C1NC(=O)C(=Cc2ccc(Sc3ccccc3)o2)C(=O)N1	?	-51.7*	-3.1%	?	?	17.0%
COc1ccc(CN2C(=O)NC(=O)/C(=C\c3cccc(OC)c3OC)C2=O)cc1	-16.3%	-28.2	-6.0%	14.3%	25.8%	5.4%
O=C1NC(=O)C(=Cc2ccc3c(c2)OCO3)C(=O)N1	/	/	/	/	/	0.7%
O=C(NCc1cccnc1)C1CCN(S(=O)(=O)c2cc([N+](=O)[O-])ccc2Cl)CC1	3.9%	1.1	-19.3%	-5.7%	57.2%	/
O=C1NC(=S)N(c2ccc(F)cc2)C(=O)/C1=C/c1ccco1	/	/	/	/	/	0.562µM*
CC(=O)c1c(COC(=O)c2cccnc2)nc2ccccc2[n+]1[O-]	-1.7%	-2.9	-13.1%	?	29.1%	-7.9%
C[C@]12CC[C@H]3[C@@H](CCC4=CC(=O)CC[C@@H]43)[C@@H]1CC[C@@H]2O	14.1%	-5.1	0.0%	-15.2%	15.3%	/
COCCCNC(=O)c1c(NC(=O)c2ccco2)n(Cc2ccccc2)c2nc3ccccc3nc12	-12.9%	-0.4	-26.7%	?	3.16µM*	9.5%
